Screening results as filed in PubChem BioAssay.
Shown are actives, neighbours in structure and some others; about 1.6% of the full set was active somewhere.
p53ts 32C tox – cytotoxicity in p53ts cells at permissive temperature; Potency, µM (highest dose often 46.1 µM), usual class: cytotoxic; H1299-p53A138V at 32C, ATP luminescence viability, 24 h; AID 924; 130,000 tested, 0.93% active; note: nearly all actives have a fitted effect of over 55% in size
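Cells: H1299 p53ts (A138V), 600/well, pre-incubated 16–30 h at 37C. Cpd up to 46 uM, 24 h, 32C. Readout: ATPlite luminescence, 20 min RT. Normalization: DMSO vs tamoxifen 100 uM. AC50 by Hill equation.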
p53ts 39C tox – kills p53ts cells at the nonpermissive temperature; 130,000 tested, 1.5% active; H1299-p53A138V viability at 39C, ATP luminescence, 24 h; Potency, µM (top dose mostly 46.1 µM), hits mostly cytotoxic; note: nearly all actives have a fitted effect of over 55% in size
Peg3 imprint – induces erasure of genomic imprints in mouse ES cells | mouse ES Peg3-LacZ reporter, beta-gal luminescence, 40 h | Potency, µM (doses to about 60.7 µM), most hits filed as activators | 110,000 tested, 0.02% active | AID 1948
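Each well holds 300 Peg3LacZ-Neo (maternal) female ES cells incubated 40 h at 37C, 5% CO2. LacZ is measured by BetaGlo luminescence, with AC50 and maximum efficacy derived from dose-response curves.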
Large screens that a line does not name were inactive. Calls come from the whole dose curve; as a rule, active = well fitted curve in the direction sought with a large enough effect; inconclusive = small, poorly fitted or top-dose-only effect, or another doubt; inactive = no such curve, though single readings can be large; an effect the other way counts as inactive or inconclusive.

Cc1ccccc1C1CC(=O)Nc2ccc3ccccc3c21 (configuration not stated)	none
Cc1ccccc1Nc1c(-c2ccc(N3CCOCC3)cc2)nc2ncccn12	p53ts 32C tox 13µM, p53ts 39C tox 4µM
CCCC[C@@H]1C[C@H]1C(NC(=O)c1ccccc1)c1ccc(C(F)(F)F)cc1 (some centres not stated)	none
COc1ccc(-c2nnc(SCC(=O)c3ccc(NC(C)=O)cc3)o2)cc1OC	none
Cc1cc(C)c(CSc2nnc(C)n3c2cc2occc23)c(C)c1	p53ts 39C tox 20µM
COc1ccc(-c2cn3nc(N4CCC(C(=O)Nc5cccc(OC)c5)CC4)sc3n2)cc1	none (no result: p53ts 39C tox, Peg3 imprint)
NS(=O)(=O)c1cc2c(cc1Cl)=NC(CCC(=O)O)=NS=2(=O)O	none
COc1ccc(NC(=O)c2cc(-c3ccccc3F)no2)cc1	none
COc1cccc(-c2nn(C)c3sc(C(=O)NCCc4cccc(C)c4)cc23)c1	none
CCOc1ccc(-c2cc(C(=O)NN3CCN(C)CC3)c3cc(Cl)ccc3n2)cc1	none (no result: p53ts 32C tox, Peg3 imprint)
Cc1ccc(CNC(=O)c2cnn(-c3cccc(C)c3)c2C2CCN(C(=O)OC(C)(C)C)CC2)cc1	none
CN(C)c1ccc(CNC(=O)CN2C(=O)c3cccnc3Oc3ccc(Cl)cc32)cc1	none (no result: p53ts 39C tox, Peg3 imprint)
CCN(CC)CCC[C@H](C)Nc1c2ccc(Cl)cc2nc2ccc(OC)cc12	p53ts 32C tox 5µM, p53ts 39C tox 10µM
Fc1ccccc1-c1nc(-c2ccccc2)no1	none
O=C(c1cc(-c2ccc(Cl)cc2)on1)N1CCOCC1	p53ts 32C tox 10µM, p53ts 39C tox 12.6µM
COc1ccc(C(=O)OCc2cc(=O)n3nc(-c4cccs4)sc3n2)cc1	none
Fc1ccc([C@H]2CCNC[C@H]2COc2ccc3c(c2)OCO3)cc1	p53ts 32C tox 32µM, p53ts 39C tox 10µM
CO[C@@H]1COC(=O)[C@H]2CCCN2C(=O)[C@@H](C)COC(=O)C/C=C\[C@H]1C	none (no result: Peg3 imprint)
CCCC(=O)N1c2nc(-c3ccco3)nn2C2(CCCCC2)[C@@H]2CCCC[C@@H]21	none
CCOc1ccc(-c2cc(C(F)(F)F)c(C#N)c(SCC(=O)Nc3ccccc3)n2)cc1	none
CCOC(=O)COc1ccc(-c2nnc(-c3ccccc3)o2)cc1	p53ts 32C tox 10µM, p53ts 39C tox inconclusive
CNC(=O)C1CCC(Cn2c(=O)c3sccc3n(CC(=O)Nc3cc(F)ccc3F)c2=O)CC1 (configuration not stated)	none
COc1cc(NC(=O)CSc2nc(-c3cccs3)cc(C(F)(F)F)n2)cc(OC)c1OC	none
COc1cccc(CNC(=O)CCCn2ncn3c(cc4occc43)c2=O)c1OC	none
Cc1cc(C)cc(NC(=O)Nc2ccc3nc(N4CCN(C)CC4)cc(C)c3c2)c1	p53ts 39C tox 12.6µM
O=C(COc1ccccc1Cl)N(Cc1cccc(F)c1)C1CCS(=O)(=O)C1 (configuration not stated)	none
Cc1cc(C)c(OCC(=O)Nc2cccc(-c3nc4ncccc4o3)c2)c(Br)c1	none
COC(=O)c1c(NC(=O)/C(C#N)=C/c2ccccc2)sc2c1CCC2	none
CCCOc1ccc(Oc2nc(NC)nc(N3CCOCC3)n2)nn1	none
Cc1ccc(NC(=O)c2ccc3c(=O)n4nc(Nc5ccccc5C)sc4nc3c2)cc1C	p53ts 32C tox 13µM
COc1c(O)cc2c(c1O)C1OC(CO)C(O)[C@H](O)[C@H]1OC2=O (some centres not stated)	Peg3 imprint 7.9µM
Cc1ccc(-n2nc(C(=O)NC(C)C)c(=O)n(C)c2=O)cc1	none
COc1cccc(/C=C/C(=O)Nc2ccc3nc(N4CCN(C)CC4)cc(C)c3c2)c1OC	p53ts 32C tox inconclusive, p53ts 39C tox 12.6µM
COc1ccc(C)cc1Nc1cc(C)nc2nc(C)nn12	none
O=C(Nc1ccc(N2CCCC2)cc1)c1ccccc1F	p53ts 32C tox inconclusive (no result: Peg3 imprint)
Cc1ccccc1Cn1nnc2c(=O)[nH]c(C3CCCN(C(=O)c4ccc(C(C)(C)C)cc4)C3)nc21 (configuration not stated)	p53ts 39C tox 31.6µM
O=C(Nc1ccc(N2CCCC2)cc1)c1cccc(F)c1	p53ts 32C tox 7.9µM, p53ts 39C tox 5µM
COc1cc(C(=O)NC(c2ccccc2Cl)c2cc(Cl)c3cccnc3c2O)cc(OC)c1OC (configuration not stated)	p53ts 32C tox inconclusive, p53ts 39C tox inconclusive
C=CCC1(c2ccccc2)Oc2ccc(C)cc2-c2nc3cc(Cl)c(Cl)cc3nc21 (configuration not stated)	none (no result: Peg3 imprint)
COc1ccc(NC(=O)CCS(=O)(=O)c2nc(-c3ccc4c(c3)OCO4)cc(C(F)(F)F)n2)cc1OC	p53ts 32C tox inconclusive
O=C(Nc1cccc(-c2nnc(-c3ccccc3)o2)c1)c1ccco1	none
CCOc1ccccc1N1CC(c2nc3ccccc3n2CCCOc2ccccc2OC)CC1=O (configuration not stated)	none
COc1ccc(CCNc2nc(-c3ccc(OC)c(OC)c3)cc(C(F)(F)F)n2)cc1OC	none
O=C(Nc1nnc(-c2ccccc2Cl)o1)c1ccco1	p53ts 32C tox 12.6µM, p53ts 39C tox 10µM
CCOc1ccc(-c2cc(C(=O)N3CCN(c4ccc(C)cc4)C(C)C3)c3ccccc3n2)cc1 (configuration not stated)	p53ts 32C tox 16µM, p53ts 39C tox 20µM
CCCCCCN(C(=O)CCCCCN1C(=O)NC(C2CCCCC2)C(C(=O)OCc2ccccc2)=C1C)C(C(=O)NCCCC)c1ccc(OCC(=O)OC)c(C(=O)OC)c1 (configuration not stated)	none
CCCOCc1cc(CN2CCN(c3cccc(Cl)c3)CC2)c(O)c2ncccc12	p53ts 39C tox 16µM
Cc1occc1C(=O)Nc1ccc2c(c1)OCCO2	p53ts 32C tox inconclusive, p53ts 39C tox inconclusive
COc1ccc(NC(=O)C2=C(C)Nc3ncnn3C2c2ccc[nH]2)cc1 (configuration not stated)	none
Fc1ccc([C@H]2CCNCC2COc2ccc3c(c2)OCO3)cc1 (some centres not stated)	none
CCc1ccc(NC(=O)CCc2c(C)nn(-c3ccc(N4CCCC4)nn3)c2C)cc1	none
COC1=CC(=O)C=C(OC)C1=O	p53ts 32C tox inconclusive, p53ts 39C tox 16µM
COc1ccc(C(=O)Nc2ccc(-c3nc4ncccc4o3)cc2)cc1	none
CCS(=O)(=O)N1CCc2cc(C(=O)N3CCN(c4ccccc4)CC3)ccc21	p53ts 39C tox inconclusive
